# Test results: PubChem BioAssay (Tox21)
# A number with no mark means an inactive call. Active and inactive are the calls of the source. Calls come from the whole dose curve; as a rule, active = well fitted curve in the direction sought with a large enough effect in the repeat runs; inconclusive = weak or mixed curves; inactive = flat fitted curve, though single readings scatter.
# Assay: qHTS assay to test for compound auto fluorescence at 535 nm (green) in HepG2 cell free culture (AID 720686)
# Conditions: Cell-free medium, green autofluorescence 485/535 nm; series mostly up to 91.3 µM; fluorescence, % of fluorescein control: at the top concentration
# Source text: U.S. Tox21 Program National Center for Advancing Translational Sciences [NCATS] NIH Chemical Genomics Center [NCGC] U.S. Environmental Protection Agency [EPA] National Institutes of Environmental Health Sciences [NIEHS] National Toxicology Program [NTP] U.S. Food and Drug Administration [FDA] Tox21 Assay Overview: Compound auto fluorescence often interferes with screening of the compound library against various biological targets and signaling pathways. Some of these compounds may have fluorophoric properties. Such properties may interfere with the assay outputs resulting in false positives and/or negatives. To decrease such complications and ensure the compound activities are relevant in terms of biological response, the Tox21 10K compound library was screened for auto fluorescence. From the fluorophores used as reporter signals in our screening assays, the auto fluorescence equivalencies of compounds against three fluorophores have been evaluated: Triamterene, Fluorescein and Rose Bengal sodium for blue, green and red fluorescence, respectively. The fluorescence intensities were measured using Excitation/Emission wavelengths at 405/460nm, 485/535nm and 540/590nm for blue, green and red labels, respectively. This assay includes the green fluorescence data.
# Tox21 Assay Protocol Summary: 5 uL of culture medium (MEM containing 10% FBS) per well was dispensed into black wall/clear bottom 1536-well plates using a Multidrop Combi Dispenser (ThermoFisher Scientific, Waltham, MA). After 23 nL compound or DMSO vehicle was transferred into assay plate by a pintool work station (Kalypsys, San Diego, CA), fluorescence intensities in the assay plates were measured by an Envision (PerkinElmer, Shelton, CT) plate reader using three labels for measuring blue, green and red fluorescence at […] 460, 535 and 590nm respectively.
# % is set by controls: 0 for no effect and ±100 for the full control effect.
SMILES,"fluorescence, % of fluorescein control",outcome
O=S(=O)(O)c1cccc(S(=O)(=O)O)c1,-0.0451%,–
CCCCCC(C)N (stereo not given),-0.0087% [at 46 µM],–
[O-][n+]1cccc(CO)c1,0.0431% [at 46 µM],–
CCN[C@H]1C[C@H](C)S(=O)(=O)c2sc(S(N)(=O)=O)cc21,0.0226% [at 46 µM],–
O=C(O)c1cc(C(=O)O)cc(C(=O)O)c1,0.0364% [at 95.7 µM],–
COc1cc(C(=O)OC(COCCC(C)C)CN2CCOCC2)cc(OC)c1OC (stereo not given),-0.0217% [at 46 µM],–
CC(CO)(CO)[N+](=O)[O-],0.0194%,–
CC(C)(N)C#N,0.0146% [at 95.7 µM],–
O=C(O)CNC(=O)c1ccc(CO)o1,-0.0756%,–
O=S(=O)(O)c1cc(O)c(O)c(S(=O)(=O)O)c1,-0.0005%,–
CCC1C(=O)OCC1Cc1cncn1C (stereo not given),0.0137% [at 46 µM],–
Clc1cc(Cl)c(Cl)nc1Cl,-0.0944%,–
Cc1ncc(COP(=O)(O)O)c(C=O)c1O,-0.0202% [at 46 µM],–
CC(=O)c1cnccn1,-0.0017% [at 95.7 µM],–
CCOC(=O)COC(=O)c1ccccc1C(=O)OCC,0.0422%,–
CN1CC(=O)N/C1=N/C(=O)Nc1cccc(Cl)c1,–,inactive
C=CCCC(=O)O,0.0488%,–
Cc1cc(C)c(N=Nc2c(O)c(S(=O)(=O)O)cc3cc(S(=O)(=O)O)ccc23)cc1C,-0.0747% [at 9.17 µM],–
O=C(O)CC(C(=O)O)S(=O)(=O)O (stereo not given),-0.0179%,–
CCCC[N+](C)(CCCC)CCCC,-0.293%,–

SMILES,"fluorescence, % of fluorescein control",outcome
CO/N=C(\C(=O)N[C@@H]1C(=O)N2C(C(=O)O)=C(CSc3nc(=O)c(O)nn3C)CS[C@H]12)c1csc(N)n1,0.0159% [at 46 µM],–
C[C@@H]1CCC[C@H](C)N1,-0.001% [at 18.6 µM],–
CC1=NN(c2cc(S(=O)(=O)O)ccc2Cl)C(=O)C1N=Nc1ccccc1 (stereo not given),0.0187%,–
NC(=O)N[C@@H](CCC(=O)O)C(=O)O,-0.0086% [at 46 µM],–
CCN(Cc1ccccc1)c1ccccc1,-0.008%,–
COc1ccccc1OCC1CNC(=O)O1 (stereo not given),0.0329% [at 46 µM],–
Cc1ccnc(NS(=O)(=O)c2ccc(N)cc2)n1,0.0314% [at 18.6 µM],–
COc1cc(C)nc(-n2nc(C)cc2OC)n1,-0.0352% [at 18.6 µM],–
CCCc1ncc(C[n+]2ccccc2C)c(N)n1,0.0635% [at 18.6 µM],–
Cc1ncc([C@@H](CCCCCCc2ccc3c(n2)NCCC3)CC(=O)O)cn1,-0.0248%,–
CC1=NS(=O)(=O)c2cc(Cl)ccc2N1,0.0045% [at 46 µM],–
COc1ccnc(CS(=O)c2nc3cc(OC(F)F)ccc3[nH]2)c1OC (stereo not given),–,inactive
CCCCCCC#CC(=O)OC,-0.0038%,–
CN(C)CCCN(C)CCCN(C)C,-0.02%,–
CC(C)(C)C(=O)Oc1ccc(S(=O)(=O)Nc2ccccc2C(=O)NCC(=O)O)cc1,-0.0509% [at 46 µM],–
CCCCCC(=O)OCCc1ccccc1,-0.0339%,–
CC1=C(C/C=C(\C)CCC[C@H](C)CCC[C@H](C)CCCC(C)C)C(=O)c2ccccc2C1=O,0.0873% [at 46 µM],–
CC(C)C[C@@H](N)C(=O)O,-0.0181% [at 46 µM],–
CC1(C)[C@@H]2CC[C@@]1(C)[C@H](O)C2,0.129%,–
Nc1ccccn1,-0.164%,–
